ADAM10 inh – human ADAM10 inhibitors, primary screen, biochemical, QFRET, HTS; Disintegrin and metalloproteinase domain-containing protein 10 (Homo sapiens), O14672; recombinant ADAM10, EDANS/DABCYL FRET peptide cleavage, 3 h; inhibition, % at 7 µM; 370,000 compounds, 0.62% hits; AID 720582, 2013;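 active = inhibition above a per-campaign cutoff equal to the mean of compounds falling between control-based bounds plus 3 SD, cut at about 20% in these data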
FGF22 binding – binders of human FGF22 protein, primary screen, FGF22 synaptogenesis inhibitor project, biophysical, thermal shift, single point; Fibroblast growth factor 22 (Homo sapiens), Q9HCT0; activity (Tm shift, normalised), % at 9.99 µM; 340,000 compounds, 1.5% hits; AID 651658, 2012; recombinant FGF22 thermal shift, SYPRO orange fluorescence; percent of sucrose octasulfate shift, DMSO zero;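 active = mean Tm shift, scaled 0 neutral to 100 positive control, at about 1.3% or above, every replicate too, limit read from the data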
rRNA inh HTS – reduced GFP signal of wild-type E. coli, primary screen, bacterial rRNA inhibitor project, GFP/RFP fluorescence, OD600, single point; E. coli WT GFP vs humanized-ribosome RFP mutants, 24 h; stronger effect = lower value; DMSO median 0, no signal -100; GFP signal change (wild-type ribosome), % (concentration not given with the values); 350,000 compounds, 1.6% hits; AID 720706, 2013;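 active = significant combined selectivity score with lowered wild-type GFP, culture density cut under 30%, mutant RFP and density less affected; inactive = any of these conditions unmet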
proKLK7 act – proKLK7 zymogen activators, primary screen, biochemical, fluorescence intensity; purified proKLK7, EDANS-DABCYL substrate fluorescence; 100% is mature enzyme control, 0% vehicle; activation, % at 7 µM; 370,000 compounds, 0.9% hits;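 active = activation above the mean of all tested compounds plus 3 SD, computed per campaign excluding outliers beyond control limits, cut at about 13% in these data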
ADAM17 inh – ADAM17 inhibitors, primary screen, biochemical, QFRET | Disintegrin and metalloproteinase domain-containing protein 17 (Homo sapiens), P78536 | recombinant ADAM17, EDANS/DABCYL FRET peptide cleavage | inhibition, % at 6.95 µM | 370,000 compounds, 0.83% hits | AID 720648, 2013;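 active = inhibition above the mean of compounds lying between control limits plus 3 SD, set per campaign, cut at about 8.5% in these data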
Target sequence (P78536 215-824 limits assumed): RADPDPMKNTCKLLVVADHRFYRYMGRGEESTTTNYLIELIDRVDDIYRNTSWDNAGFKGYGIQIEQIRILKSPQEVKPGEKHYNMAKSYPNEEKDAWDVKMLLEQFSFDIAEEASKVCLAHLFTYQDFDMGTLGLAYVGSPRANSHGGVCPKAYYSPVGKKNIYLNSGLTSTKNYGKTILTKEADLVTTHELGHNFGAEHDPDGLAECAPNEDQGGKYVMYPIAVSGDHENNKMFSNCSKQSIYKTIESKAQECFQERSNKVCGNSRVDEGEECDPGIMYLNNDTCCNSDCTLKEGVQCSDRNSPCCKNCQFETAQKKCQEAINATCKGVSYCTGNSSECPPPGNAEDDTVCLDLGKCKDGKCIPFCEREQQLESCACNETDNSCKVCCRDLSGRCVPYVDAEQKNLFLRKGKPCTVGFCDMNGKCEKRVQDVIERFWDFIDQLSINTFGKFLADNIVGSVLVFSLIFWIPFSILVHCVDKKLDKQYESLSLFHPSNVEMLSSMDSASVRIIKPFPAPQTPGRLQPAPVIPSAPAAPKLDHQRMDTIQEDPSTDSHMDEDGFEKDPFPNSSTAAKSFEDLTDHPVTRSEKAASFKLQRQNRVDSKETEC
proKLK7 act conf – proKLK7 zymogen activators, confirmation, biochemical, fluorescence intensity, triplicate; activation, % at 7 µM; 3,200 compounds, 68% hits; shares compounds with proKLK7 act; purified proKLK7, EDANS-DABCYL substrate fluorescence; scaled: vehicle 0, mature enzyme 100; AID 686949, 2013;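 active = activation, as change over the incubation, above the mean of all tested compounds plus 3 SD, cut at about 13% in these data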
EDANS interfere – EDANS-DABCYL substrate optical interference, artefact control for kallikrein-7 zymogen activator project, biochemical, fluorescence intensity, high throughput | shares compounds with proKLK7 act | no enzyme, 4 h; solvent 0%, active enzyme control 100% | activation, % at 7 µM | 3,200 compounds, 80% hits;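 active = activation above the all-compound mean plus 3 SD, ignoring values outside control-based bounds, cut at about 4.8% in these data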;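 also: value is the 4 h activation minus the activation read at time zero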
EDANS interf – optically interferes with EDANS-DABCYL fluorescence, kallikrein-7 activator counter-screen; shares compounds with proKLK7 act; EDANS-DABCYL peptide fluorescence interference, no enzyme; EC50, µM; 250 compounds, 20% hits;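 active = compounds that raise the fluorescence signal in this interference counterscreen, with EC50 at or below 10 µM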;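 also: intact quenched peptide substrate alone read at 355 nm excitation and 520 nm emission; signal is fluorescence gain from T0 to T4 after four hours at room temperature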
Large screens that a line does not name were inactive (follow-up assays come after a bar, where shown). Rows were chosen to be rich in hits. Some 3.8% of all compounds tested hit in one or more screens of this group.

CCCN1C[C@H](C)[C@@H](OC)CN(C)C(=O)c2cc(NC(=O)NC3CCCC3)ccc2OC[C@H]1C	none (no result: ADAM10 inh, FGF22 binding, proKLK7 act, ADAM17 inh)
Cc1ccc2nc(Cl)c3cc(C(=O)N(CCN(C)C)Cc4ccco4)sc3c2c1	none
COC(=O)c1nn(-c2ccc3c(c2)CCN3C(C)=O)cc1O	proKLK7 act 124 (no result: FGF22 binding, rRNA inh HTS) | proKLK7 act conf 29 | EDANS interfere 31
CSC1=NCCN1S(=O)(=O)c1ccc2ccccc2c1	none
Cc1cc2nc(-c3ccc[nH]c3=O)n(Cc3ccc(F)cc3)c2cc1C	proKLK7 act 22 | proKLK7 act conf inactive | EDANS interfere inactive
CC(=O)N(C(C)=O)c1ncnc2c1c(-c1ccc(Cl)cc1)nn2C(C)(C)C	proKLK7 act 27 | proKLK7 act conf 27 | EDANS interfere 30
COc1ccc(NC(=O)Nc2ccccn2)cc1OC	none
COc1cc(C2Nc3ccccc3C(=O)N2c2ccc(Cl)cc2)c(Cl)cc1OCC(=O)O (stereo unspecified)	proKLK7 act 22 (no result: FGF22 binding, rRNA inh HTS) | proKLK7 act conf 26 | EDANS interfere 27
Cc1ccc(S(=O)(=O)c2cc3ccc(O)cc3oc2=O)cc1C	proKLK7 act 43.6 | proKLK7 act conf 62.0 | EDANS interfere 67.9
CC(C)CC#Cc1ccc([C@H]2[C@H]3CN(C(=O)NC(C)C)CC(=O)N3[C@H]2CO)cc1	none (no result: ADAM10 inh, FGF22 binding, proKLK7 act, ADAM17 inh)
COc1ccc(/C=N/Nc2nc3ccccc3s2)cc1O	none
COCCNC(=O)Cc1c(C)c2c(cc(C)c3c(C)coc32)oc1=O	proKLK7 act 15.5 | proKLK7 act conf inactive | EDANS interfere inactive
CC(C)C[C@H]1CN([C@@H](Cc2ccccc2)CN2CCC[C@@H]2CN2C(=O)C(=O)NC[C@@H]2Cc2ccc(O)cc2)C(=O)C(=O)N1CC1CCCCCC1	none
COC(=O)C1=CN(Cc2ccc(OC)c(OC)c2)C=C(C(=O)OC)C1c1ccc(O)cc1	proKLK7 act 21 | proKLK7 act conf inactive | EDANS interfere inactive
CC(=O)Nc1ccc(NC(=O)c2cc(=O)c3ccc(C)cc3o2)cc1	proKLK7 act 15.3 | proKLK7 act conf inactive | EDANS interfere inactive
N#Cc1cc(-c2ccccc2)c[nH]c1=O	proKLK7 act 20 (no result: FGF22 binding, rRNA inh HTS) | proKLK7 act conf inactive | EDANS interfere 10
CC(=O)Nc1cc(-c2ccccc2N(C)C)cn2c(-c3ccc(S(C)(=O)=O)cc3)cnc12	proKLK7 act 13.2 | proKLK7 act conf inactive | EDANS interfere 11.2
C[C@H](CO)N1C[C@H](C)[C@@H](CN(C)CC2CC2)OCc2ccccc2-c2c(n(C)c3ccccc23)C1=O	none (no result: ADAM10 inh, FGF22 binding, proKLK7 act, ADAM17 inh)
CNS(=O)(=O)c1ccc2c3c(cccc13)C(=O)N2C	proKLK7 act 35 | proKLK7 act conf 55 | EDANS interfere 66
Cc1cc(=O)oc2cc(N3C(=O)CC(Cc4ccccc4)C3=O)ccc12 (stereo unspecified)	proKLK7 act 19 | proKLK7 act conf 25 | EDANS interfere 23
O=C(O)c1cc(-c2cccs2)nc2cc3c(cc12)OCCO3	proKLK7 act 30 | proKLK7 act conf 42 | EDANS interfere 50
CC(=O)Nc1ccc(S(=O)(=O)Nc2nc3ccccc3nc2-n2ccc(=NC(=O)c3ccccc3)cc2)cc1	proKLK7 act 39 | proKLK7 act conf 40 | EDANS interfere 16 | EDANS interf inactive
COc1ccc(OC)c(/C=N/n2c(COc3ccccc3)n[nH]c2=S)c1	proKLK7 act 20 | proKLK7 act conf 43 | EDANS interfere 37
CC(=O)Nc1cccc2c1O[C@@H](CN(C)S(C)(=O)=O)[C@H](C)CN(C)C2=O	none (no result: ADAM10 inh, FGF22 binding, proKLK7 act, ADAM17 inh)
CN(C)Cc1c(O)c(Cl)cc2c3c(c(=O)oc12)CCCC3	proKLK7 act 46.9 (no result: FGF22 binding, rRNA inh HTS) | proKLK7 act conf 69.9 | EDANS interfere 72.1
CCC(=O)Oc1c(C(=O)CC)cc2c(C)cc(=O)oc2c1C	proKLK7 act 539.7 (no result: FGF22 binding, rRNA inh HTS) | proKLK7 act conf 810.3 | EDANS interfere 812.2
O=C(C[N+]1(CC#Cc2ccccc2)CCOCC1)c1ccccc1	none
CC1=Nc2ccc(C)c3nc(C)cc(c23)N1c1ccc(C)cc1	proKLK7 act 70 (no result: FGF22 binding, rRNA inh HTS) | proKLK7 act conf inactive | EDANS interfere inactive
COc1ccc(-c2oc3c(c2C#CC2(O)CCCCC2)C(OC(C)=O)CCC3)cc1 (stereo unspecified)	none
Cc1ccc(C(=O)Nc2ccc(NC(=O)c3ccc(C)o3)cc2)o1	proKLK7 act 29 | proKLK7 act conf 31 | EDANS interfere 18
Cc1ccc(C)n1-c1nccc(-c2cccs2)n1	proKLK7 act 52 (no result: FGF22 binding, rRNA inh HTS) | proKLK7 act conf 111 | EDANS interfere 136
CS(=O)(=O)Oc1ccc2c(c1)O/C(=C\c1cccnc1)C2=O	proKLK7 act 16 | proKLK7 act conf 15 | EDANS interfere 15
CC1=C(C(=O)Nc2ccccn2)C(c2cccnc2)n2nnnc2N1 (stereo unspecified)	proKLK7 act 21 | proKLK7 act conf inactive | EDANS interfere 5.8
O=C(C1CC1)N1CC(=O)N2[C@H](CO)[C@@H](c3ccc(C#Cc4cccc(F)c4)cc3)[C@@H]2C1	none (no result: ADAM10 inh, FGF22 binding, proKLK7 act, ADAM17 inh)
O=C(Oc1ccc2c(c1)O/C(=C\c1ccncc1)C2=O)c1cccs1	none
CC(Nc1ccc2c(c1)OCCO2)C(=O)Nc1ccc2c(c1)OCO2 (stereo unspecified)	proKLK7 act 48.9 | proKLK7 act conf 39.4 | EDANS interfere 51.8
O=C(C[C@H]1C=C[C@@H](NC(=O)C2CCOCC2)[C@H](CO)O1)NCc1ccncc1	none (no result: ADAM10 inh, proKLK7 act, ADAM17 inh)
